PubChem BioAssay (NCI)
The panel holds about 83,000 compounds, 20% with a hit somewhere; the sample as a whole holds those more often.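 Plates (96-well) were seeded with cells, treated with compound at one concentration, and incubated for 48 hours before percent growth was determined.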 A number with no mark means an inactive call. Calls of active or inactive are those of the source. Rule for the calls: active = growth percent below 10; inactive = the rest.

The molecules below were run on CCRF-CEM leukemia (assay: NCI-60 one-dose screen, 48 h (100 = growth as untreated, 0 = no growth, -100 = all killed)). Conditions: 10 µM unless noted.
Work on `O=C(Nc1ccc(O)cc1)C(Cl)(Cl)Cl` yielded a growth of 106%.
In the case of `CCCOC(=O)N[C@H]1CCc2c(Br)c(OC)c(OC)c(OC)c2-c2ccc(SC)c(=O)cc21`, the growth is reported as 5.05% (active).
In the case of `CCOC(=O)[C@@H](C)C[C@H](Cc1ccccc1)NC(=O)c1csc([C@@H](C[C@H](C(C)C)N(C)C(=O)[C@@H](NC(=O)[C@H]2CCCCN2C)C(C)(C)CC)OC(C)=O)n1`, the growth is reported as 3.47% (active).
`CN1CC(CNC(=O)OCc2ccccc2)CC2c3cccc4c3c(cn4C)CC21` (centres undefined) was tested, and the growth was 45.7%.
`COc1ccc(NC([Se])=NC23CC4CC(CC(C4)C2)C3)cc1` was tested, and the growth was 5.94% (active).
With `ClCCN(CCCl)c1ccc(/C=N\N=C\c2ccc(N(CCCl)CCCl)cc2)cc1` the growth was 25%.
`C[C@@]12CC=C3c4nc(Nc5cccc(O)c5)sc4CC[C@]3(C)[C@H]1CC[C@]1(C)C(=O)CC[C@@H]21` showed a growth of 13%.
With `O=[N+]([O-])/C=C\c1ccc(Cl)c(Cl)c1` the growth was 33.6%.
Work on `CC(C)OC(=O)[C@H](C)NP(=O)(Oc1ccccc1)C1CCCN(O)C1=O` (some centres undefined) yielded a growth of 91.3%.
`C=CCn1cc(C=C2C(=O)N(C)C(=O)N(C)C2=O)c2ccccc21` gave a growth of 87.9%.
`COC(=O)[C@@H](C)C[C@H](Cc1ccccc1)NC(=O)c1nc([C@@H](C[C@H](C(C)C)N(C)C(=O)[C@@H](NC(=O)[C@H]2C[C@H](O)CCN2C)C(C)C)OC(C)=O)sc1C(C)C` was tested, and the growth was 4.78% (active).
Work on `N#CC1C(C#N)C2CCC1C1C2N1c1ccccc1` (centres undefined) yielded a growth of 82.9%.
`CC(C)(NC(=O)O[C@@H]1CN2CCC1CC2)c1csc(-c2ccc(F)cc2)n1` gave a growth of 98.3%.
In the case of `CCC(C)(C)[C@H](NC(=O)[C@H]1CCCCN1C)C(=O)N(C)[C@H](C[C@@H](OC(C)=O)c1nc(C(=O)N[C@@H](Cc2ccccc2)C[C@H](C)C(=O)O)cs1)C(C)C`, the growth is reported as 2.41% (active).
`C[C@]12CCc3sc(-c4ccccc4O)nc3C1=CC[C@@H]1[C@@H]2CC[C@]2(C)C(=O)CC[C@@H]12` showed a growth of 118%.
With `N#CC1(C#N)C(c2ccc(N(CCCl)CCCl)cc2)OC23CCCCC2C1(C#N)C(=N)O3` (centres undefined) the growth was 77%.
Molecule `C=CCCCN=C=S` has a growth of 50.1%.
`Cc1cccc(N2CCN(C(C)C#N)CC2)c1` (centres undefined) showed a growth of 107%.
For `O=C(Nc1ccc([N+](=O)[O-])cc1)C(Cl)(Cl)Cl`, the growth was 101%.
With `COP(=S)(N1CC1)N1CC1` the growth was 105%.
Molecule `O=C(N/N=C\c1ccc(N(CCCl)CCCl)cc1)c1cccc([N+](=O)[O-])c1` has a growth of 82.5%.
With `CC(=O)OC[C@]1(C)C=C2C(=O)[C@](C)(O)C3(CC3)C(C)=C2[C@H]1O` the growth was 14.6%.
Molecule `CS(=O)(=O)CCN1CC2CCCC(C2)C1` has a growth of 97.2%.
`CCOC(=O)[C@@H](C)C[C@H](Cc1ccccc1)NC(=O)c1csc([C@@H](C[C@H](C(C)C)N(C)C(=O)[C@@H](NC(=O)[C@H]2C[C@H](O)CCN2C)C(C)C)OC(C)=O)n1` was tested, and the growth was 4.67% (active).
`CNCc1cccnc1` was tested, and the growth was 96.6%.
`Cn1cc(C=O)c2nccnc21` showed a growth of 102%.
Molecule `Cc1cc(N(CCCl)CCCl)ccc1C=Nc1ccccc1-c1ccccc1` has a growth of 54.2%.
`CNC(=O)Oc1ccc2c(c1)OCO2` gave a growth of 111%.
`Cn1cccc1C1CC(=O)N(CCC[Se]C#N)C1=O` (centres undefined) was tested, and the growth was 13.8%.
Molecule `CC1(C)[C@H](O)[C@H](F)C[C@@]2(C)Oc3ccc(C(=O)Nc4ccc5c(c4)NC(=O)C54CCN(CCCCC#N)CC4)cc3C[C@H]12` has a growth of 13.8%.
In the case of `CCOC(=O)[C@@H](C)C[C@H](Cc1ccccc1)NC(=O)c1nc([C@@H](C[C@H](C(C)C)N(C)C(=O)[C@@H](NC(=O)[C@H]2CCCCN2C)C(C)C)OC(C)=O)sc1CCOCc1ccccc1`, the growth is reported as 0.263% (active).
In the case of `C[C@]12CCc3sc(-c4cccc(F)c4)nc3C1=CC[C@@H]1[C@@H]2CC[C@]2(C)C(=O)CC[C@@H]12`, the growth is reported as 15.8%.
In the case of `COC(=O)[C@H](C[C@H](Cc1ccccc1)NC(=O)c1csc([C@@H](C[C@H](C(C)C)N(C)C(=O)[C@@H](NC(=O)[C@H]2CCCCN2C)C(C)C)OC(C)=O)n1)NC(=O)OCc1ccccc1`, the growth is reported as 6.6% [8.5 µM] (active).
With `C[C@]12CC[C@H]3[C@@H](C[C@@H]4SC(Nc5ccccc5)=N[C@@]45CC(O)CC[C@]35C)[C@@H]1CCC2O` (some centres undefined) the growth was 0.738% (active).
